Bioassay records as filed in PubChem BioAssay.
USP2a block: inhibitors of human ubiquitin-specific protease USP2a; USP2 core, Ub-CHOP2 coupled fluorogenic reporter, 485/531; Potency, µM (titrated, usually from 38.3 µM), most hits filed as inhibitors; actives 0.01% (n = 330,000); AID 463254
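USP2 core (10nM final) preincubated 30min RT with compound in 20mM Tris-HCl pH 8.0, 2mM CaCl2, 2mM beta-mercaptoethanol, 0.05% CHAPS; 25nM Ub-CHOP2 plus 25nM reporter substrate added, fluorescence (Ex485/Em531) read after 60min.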
CtBP-E1A inh: CtBP/E1A binding inhibition; AlphaScreen GST-E1A/His-CtBP binding, 1536-well; stronger effect = lower value; activity change, % (no concentration beside the values); actives 0.49% (n = 340,000); AID 651724; in the data active = activity change below about -65%; inconclusive = mostly about -30% to -63%
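Homogeneous bead-based format: GST-tagged E1A captured on glutathione donor beads, His-tagged CtBP on nickel acceptor beads; compounds precede bead addition by 2 h at 37 °C.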
RGS4 inh: human RGS4 inhibition; P49798; Transcreener GDP fluorescence polarization, RGS4-accelerated GTP hydrolysis; Potency, µM (top dose mostly 114 µM), actives largely listed as inhibitors; actives 0.039% (n = 390,000); note: nearly all actives have a fitted effect of over 75% in size
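MLSMR compounds (23 nl, pin-transferred) preincubated 10 min at room temperature with a 500nM (2x) first reagent, then RGS4 at 900nM (2x) plus Transcreener GDP mix added; fluorescence polarization (620/688 nm) read before and after 90 min at 30 °C.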
Eya2 phos inh: blocks the phosphatase activity of human Eya2. O00167. recombinant Eya2, OMFP fluorescence dephosphorylation (OMFP is methylfluorescein phosphate). Potency, µM (top dose mostly 76.9 µM), usual class: inhibitors. actives 0.006% (n = 330,000). AID 488837
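Eya2 protein (added as 0.2 uM solution) was preincubated with compound for 10 min at ambient temperature in 50 mM HEPES pH 7.5, 50 mM NaCl, 5 uM MgCl2, 0.05% BSA, 1 mM DTT. OMFP (added at 50 uM) then reacted 10 min; fluorescence read at 485/525 nm.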
Six1-Eya2 inh: Six1/Eya2 interaction inhibition | Q15475+O00167 | AlphaScreen GST-Six1/His-Eya2 binding, biochemical; stronger effect = lower value | activity change, % (concentration not given with the values) | actives 0.56% (n = 360,000); in the data active = activity change below about -65%; inconclusive = mostly about -30% to -63%
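Compounds are tested against tagged Six1 and Eya2 proteins bridged by glutathione donor and nickel acceptor beads; after a one-hour incubation at 37 °C without light, AlphaScreen emission is recorded.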
PI4K2A block: blocks human PI4K2A kinase activity. purified PI4K2A, ADP-Glo luminescence, 1 h; stronger effect = lower value. activity change, negative = inhibition, % at 76.9 µM. actives 0.13% (n = 420,000); in the data active = activity change below about -50%; inconclusive = mostly about -30% to -49%
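PI4K2A activity was measured by ADP-Glo luminescence: enzyme (4 ug/mL stock) and phosphatidylinositol (1.2 mM stock) in Tris pH 7.5/MgCl2/EGTA/Triton X-100 buffer were reacted with ATP (300 microM stock) for one hour at ambient temperature.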
Numbers stand for hits; . = inactive; ? = inconclusive; / = no result given; [ ] = dose if it differs, or a comment. Shown are actives, neighbours in structure and some others; about 0.72% of the full set was active somewhere. Unless noted, calls come from the whole dose curve; as a rule, active = well fitted curve in the direction sought with a large enough effect; inconclusive = small, poorly fitted or top-dose-only effect, or another doubt; inactive = no such curve, though single readings can be large; an effect the other way counts as inactive or inconclusive.

SMILES	USP2a block	CtBP-E1A inh	RGS4 inh	Eya2 phos inh	Six1-Eya2 inh	PI4K2A block
O=S(=O)(c1ccc(Cl)cc1)N1CCN(Cc2ccncc2)CC1	.	.	.	.	.	.
COc1cccc(/C=N/NC(=O)c2ccc(=O)n(C)c2)c1O	.	-87	.	.	-88	.
Cc1cc(C)n(CCC(=O)N/N=C/c2ccc(O)cc2O)n1	.	-69	.	.	-86	.
Nc1ncnc(Nc2ccc(S(N)(=O)=O)cc2)n1	.	/	.	?	.	-65
Cc1cccc(OCC(O)CNC(C)(C)C)c1C (stereo unspecified)	/	/	/	/	/	.
NCc1nc2cccnc2n1Cc1ccccc1Cl	/	/	.	/	/	.
O=C(c1cc(O)c(O)c(O)c1)c1ccc(O)c(O)c1O	/	/	/	/	/	.
O=C(N/N=C/C(Br)=C\c1ccccc1)c1ccc2nc[nH]c2c1	.	-77	?	.	.	.
COc1ccc(Cc2nnc(N/N=C/c3ccc(O)cc3O)[nH]c2=O)cc1OC	.	-93	.	.	-88	.
COC(=O)c1cccc(NC(=O)c2nn(C)c(=O)c3ccccc23)c1	.	-84.5	.	.	-82.9	.
Nc1c(C(=O)Nc2ccc(C(=O)O)cc2)sc2nc3c(cc12)CCCC3	/	/	.	/	/	.
O=C(N/N=C/c1ccccc1)c1ccco1	.	.	.	.	.	.
CCN(CC)c1ccc(NC(=S)NC(=O)c2ccco2)cc1	.	.	?	.	-70	.
CCOC(=O)N1CCN(C(=O)C[C@H]2C(=O)N(CCCOC)C3=CCCCC[C@]32C(=O)OC)CC1	/	/	/	/	/	.
Cc1cc(C)c(S(=O)(=O)N2CCC(N3CCN(Cc4ccccc4)C(=O)C3=O)CC2)c(C)c1	/	/	.	/	/	.
O=C(Cn1cc(S(=O)(=O)Cc2ccccc2Cl)c2ccccc21)Nc1ccc(F)cc1F	/	/	.	/	/	.
COc1ccc(O)c(/C=N/NC(=O)CN2CCS(=O)(=O)CC2)c1	.	-71	.	.	?	.
O=C(O)/C=C/C(=O)Nc1ccc2c(c1)C(=O)c1ccccc1C2=O	.	.	.	.	-67	.
CC(=O)c1cccc(Nc2nc(-c3sc(N)nc3C)cs2)c1	.	-77	.	.	?	.
COc1ccc(-c2cc3nc(C)cc(-c4ccc(OC)cc4)n3n2)cc1	.	.	.	.	.	.
CCOc1ccc(OCc2cccc(C(=O)O)c2)cc1	.	.	.	.	.	-58
CSc1ccc(/C=C/c2nc3ccccc3n2S(=O)(=O)c2ccc(F)c(C)c2)cc1	/	/	.	/	/	?
CC(C)CN(CC(C)C)C(=O)c1cn(C(C)c2ccccc2)nn1 (stereo unspecified)	/	/	/	/	/	.
COc1ccc(Cl)cc1C(=O)Nc1ccncc1	.	.	.	.	.	.
COC(=O)COc1ccc(/C=N/NC(=O)c2ccc(N(Cc3ccccc3)S(C)(=O)=O)cc2)cc1	.	-79	.	.	-75	.
SMILES	USP2a block	CtBP-E1A inh	RGS4 inh	Eya2 phos inh	Six1-Eya2 inh	PI4K2A block
O=C(/C=C\Nc1ccc2c(c1)OCO2)c1ccccn1	.	.	.	?	.	-55
C/C(=N\Nc1ccc2nncn2n1)c1ccccn1	.	-95	.	.	-91	.
COc1ccccc1CNC(=O)CSc1ccc(-c2cccs2)nn1	.	.	.	.	.	.
O=C(Nc1ccc(F)cc1)Nc1ccc(N2CCOCC2)c2nonc12	.	.	.	.	.	-58.6
COc1ccc(-c2csc(N(CCCN(C)C)C(=O)c3ccccc3C)n2)cc1	.	?	.	50µM	.	.
COc1cc(C=C2CCC/C(=C\c3ccc(O)c(OC)c3)C2=O)ccc1O	/	/	/	/	/	.
COCc1cc(=O)[nH]c(Nc2nc3ccc(C)cc3o2)n1	.	-86.6	.	.	-84.1	.
NC(=O)c1sc(=S)n2c1[nH]c(=O)c1sccc12	.	-82	.	.	?	.
